Four molecules from PubChem BioAssay can be followed below.

Records with an inconclusive call do not appear. The source made the active and inactive calls.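 The calls were made as follows, unless noted: active = response below a set limit, under 55% cells CD8-positive and vesicle-bound, and CD8 cells' 90th-percentile brightness under 279; inactive = the rest.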

Assay [1] is described as follows: yeast TOR pathway RPL19A-GFP modulators, primary screen, cell-based, S. cerevisiae, multiplex flow cytometry (AID 1862; in the data active = percent of DMSO control GFP below about 86%;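 also: lower values mimic rapamycin by blocking the RPL19A rise seen in DMSO cells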). The conditions noted are these: S. cerevisiae RPL19A-GFP strain, flow cytometry fluorescence, 3 h; at 10 µM; stronger effect = lower value. (In flow cytometry, cells or beads pass a laser one at a time.)
Assay [2] is described as follows: modulators of MEP2-GFP levels in yeast, primary screen, S. cerevisiae, multiplex flow cytometry (AID 1867;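 active = GFP response, as percent of the DMSO control, above the screen-wide mean plus 3 SD, about 139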;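 also: median GFP channel fluorescence of barcode-gated MEP2-GFP cells measured by flow cytometry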). To be noted: S. cerevisiae MEP2-GFP strain, 3 h, at 10 µM, stronger effect = higher value, 100% means same as DMSO wells.
Assay [3] is described as follows: modulators of CIT2-GFP expression in yeast, primary screen, S. cerevisiae, GFP fusion, multiplex flow cytometry (AID 1870;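 active = percent response above a set limit, the screen-wide mean plus 3 SD, cut at about 130% in these data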;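 also: barcoded CIT2-GFP strain pooled with four other GFP strains with rapamycin as positive control; median GFP fluorescence per well over plate mean of DMSO wells so 100% = DMSO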). To be noted: 3 h, at 10 µM, stronger effect = higher value.
Assay [4] can be described thus: modulators of LAP4-GFP expression in yeast, primary screen, S. cerevisiae, multiplex flow cytometry (AID 1873;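 active = GFP signal, as percent of the solvent control, above the screen mean plus 3 SD, about 149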). The conditions noted are these: 3 h, at 10 µM, stronger effect = higher value.
Assay [5] can be described thus: modulators of AGP1-GFP expression in yeast TOR pathway, primary screen, cell-based, multiplex flow cytometry, S. cerevisiae (AID 1887;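 active = GFP signal above the screen-wide mean plus 3 SD, that is over about 124.5% of the solvent control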;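 also: AGP1-GFP fusion strain of S. cerevisiae within a five-strain barcoded multiplex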). To be noted: 3 h, at 10 µM, stronger effect = higher value.
Assay [6] is described as follows: inhibitors of CD8+ T cell-vesicle binding, pilot screen, LFA-1/ICAM-1 modulator project, MLPCN validation set, flow cytometry (AID 2523).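 As to vesicle binding response: mean PE anti-B7-1 fluorescence of CD8+ cells relative to row control; 100% = QL9-loaded vesicles with DMSO vehicle in the same plate row.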 The conditions noted are these: 2C mouse CD8+ T cells, at 7 µM, stronger effect = lower value; double positive events: measured here: CD8+/vesicle+ event percentage.
Assay [7] concerns the target Integrin beta-1 (Homo sapiens) + Integrin alpha-4 (Homo sapiens) (UniProt P13612+P05556). Description: inhibition of HUTS-21 binding to VLA-4, pilot screen, VLA-4 allosteric modulator project, U937 cells, HUTS-21 mAb, flow cytometry, validation set (AID 2674;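 active = inhibition above 50%, about 3 SD of the validation set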;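 also: antibody binding induced by the VLA-4 ligand LDV present at three times its Kd; 0% = LDV ligand with antibody and no compound and 100% = antibody without LDV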). To be noted: HUTS-21 LIBS mAb binding, at 6.7 µM, stronger effect = higher value, binding induced by LDV ligand.
The nature of assay [8]: superoxide lowering in aged yeast cells, pilot screen, validation compound set (AID 2706;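 active = superoxide response below 65% of plate, a cut near 3 SD across the whole screen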;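 also: yeast exposed to compound for one week at 30 degrees C before staining; 100% = mean of all compound wells on the same plate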). The conditions noted are these: S. cerevisiae aging, superoxide DHE fluorescence; at 10 µM; stronger effect = lower value.
The target of assay [9] is Beta-adrenergic receptor kinase 1 (Homo sapiens) (UniProt P25098). Briefly: GRK2 binders displacing RNA aptamer, biochemical, validation, human GRK2, bead flow cytometry (AID 488806;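 active = aptamer binding inhibition above 30%, about 3 SD of noise from non-fluorescent compounds; inactive = inhibition at or below 30%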). To be noted: bead-bound GRK2, FAM-aptamer displacement, at 10 µM, stronger effect = higher value.
For assay [10], the target named is Beta-2 adrenergic receptor (Homo sapiens) (UniProt P07550). Description: beta2AR agonists driving receptor internalization, pilot screen, cell-based, FAP fluorogen, flow cytometry, validation set (AID 504459;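 active = percent response above 42, roughly 3 SD of non-fluorescent test compounds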;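 also: agonist-driven loss of surface beta2AR via internalization measured by FAP dye flow cytometry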). To be noted: Am2.2-beta2AR cells, FAP surface receptor flow cytometry; at 10 µM; stronger effect = higher value.
The target of assay [11] is AP-2 complex subunit beta (Homo sapiens) (UniProt P63010). Briefly: inhibitors of arrestin peptide binding to AP2, pilot screen, biochemical, validation set, GST-AP2 beads, flow cytometry (AID 504541;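 active = inhibition above 54%, about 3 SD of non-fluorescent compounds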;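 also: AP2 carries R879A mutation and is captured from E. coli lysate; bead-bound FITC arrestin peptide fluorescence measuring arrestin peptide binding to AP2; 0% = DMSO wells and 100% = excess unlabeled arrestin peptide control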). The conditions noted are these: FITC arrestin peptide, at 10 µM, stronger effect = higher value, AP2 beta2 appendage fragment, R879A mutant.
The nature of assay [12]: yeast V-ATPase proton transport modulators, S. cerevisiae, pHLuorin, HTS validation (AID 504600; in the data active = response above about 15%;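 also: plate controls were DMSO for no effect and reference compound for full effect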). The conditions noted are these: S. cerevisiae pHLuorin cytosolic pH, at 10 µM, stronger effect = higher value.
Assay [13] has as its system anti-desmoglein-3 scFv antibody binding to human DSG3. Briefly: inhibitors of anti-DSG3 scFv binding to DSG3, pilot screen, biochemical, validation compound set, bead-based, flow cytometry (AID 588368;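 active = binding below the plate cutoff, the plate median minus 3 SD, with a reading above zero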;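 also: signal is the median channel fluorescence of bead-bound GFP antibody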). The conditions noted are these: Protein G beads, DSG3-Fc, scFv-GFP binding, at 10 µM, stronger effect = lower value.
Assay [14] in a line: inhibitors of fungal efflux pumps CDR1, CDR2, MDR1, pilot screen, validation compound set, multiplex, phenotypic (AID 588506;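 active = efflux inhibition above 0.42, the validation set average plus 4 SD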;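 also: Nile Red retained in cells so higher fluorescence means more efflux inhibition; 0 = negative control wells and 1 = enniatin B 25 µM full block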). To be noted: S. cerevisiae pump-expressing triplex, Nile Red efflux flow cytometry; at 10 µM; stronger effect = higher value; the pumps come from Candida albicans.
Assay [15] has as its target ATP-binding cassette sub-family B member 6 (Homo sapiens) (UniProt Q9NP58). Description: ABCB6 transporter inhibitors, pilot screen, K562-ABCB6 cells, flow cytometry, validation set (AID 588550;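 active = inhibition above the screen-wide mean plus 3 SD, about 51%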;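 also: 0% = DMSO wells and 100% = benzethonium chloride 70 µM positive control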). The conditions noted are these: K562-ABCB6 porphyrin accumulation, 1 h, at 10 µM, stronger effect = higher value.
Assay [16] can be described thus: promoters of myeloid differentiation in arrested cells, primary screen, cell-based, GFP/MAC1 double positive, flow cytometry, validation set (AID 588685;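 active = differentiation response of at least 50%, scaled between solvent and reference control, from cells with both markers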;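 also: compound exposure lasts four days before antibody staining and flow analysis; 0% = DMSO wells and 100% = 5 µM fulvestrant positive control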). To be noted: ER-HoxA9 marrow cells, stronger effect = higher value, normalized: vehicle 0, fulvestrant 100.

Sequence of ATP-binding cassette sub-family B member 6 (Homo sapiens) (Q9NP58 whole entry, looked up): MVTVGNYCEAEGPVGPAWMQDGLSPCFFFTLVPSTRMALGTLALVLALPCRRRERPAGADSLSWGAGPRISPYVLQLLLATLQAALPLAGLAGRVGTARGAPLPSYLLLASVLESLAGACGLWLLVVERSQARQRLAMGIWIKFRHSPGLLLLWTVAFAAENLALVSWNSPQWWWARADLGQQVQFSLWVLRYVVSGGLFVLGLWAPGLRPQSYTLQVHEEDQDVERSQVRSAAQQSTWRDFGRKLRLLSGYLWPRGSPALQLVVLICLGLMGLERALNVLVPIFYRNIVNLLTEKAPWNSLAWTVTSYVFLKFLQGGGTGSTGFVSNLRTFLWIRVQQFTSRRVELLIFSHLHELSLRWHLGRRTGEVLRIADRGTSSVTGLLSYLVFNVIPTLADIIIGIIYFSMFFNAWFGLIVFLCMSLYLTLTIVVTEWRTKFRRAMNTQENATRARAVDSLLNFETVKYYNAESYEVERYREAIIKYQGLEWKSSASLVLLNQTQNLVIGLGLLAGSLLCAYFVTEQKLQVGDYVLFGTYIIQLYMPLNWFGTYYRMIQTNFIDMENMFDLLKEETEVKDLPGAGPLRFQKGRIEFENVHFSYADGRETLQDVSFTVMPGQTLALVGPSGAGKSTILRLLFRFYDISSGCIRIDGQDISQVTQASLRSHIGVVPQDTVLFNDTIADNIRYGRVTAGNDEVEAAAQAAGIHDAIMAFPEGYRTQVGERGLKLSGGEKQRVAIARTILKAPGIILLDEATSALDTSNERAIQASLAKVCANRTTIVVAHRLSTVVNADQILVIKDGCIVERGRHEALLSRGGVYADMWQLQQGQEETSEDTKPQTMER
Sequence of AP-2 complex subunit beta (Homo sapiens) (P63010 whole entry, looked up, the tested form may be a part, one chain of several): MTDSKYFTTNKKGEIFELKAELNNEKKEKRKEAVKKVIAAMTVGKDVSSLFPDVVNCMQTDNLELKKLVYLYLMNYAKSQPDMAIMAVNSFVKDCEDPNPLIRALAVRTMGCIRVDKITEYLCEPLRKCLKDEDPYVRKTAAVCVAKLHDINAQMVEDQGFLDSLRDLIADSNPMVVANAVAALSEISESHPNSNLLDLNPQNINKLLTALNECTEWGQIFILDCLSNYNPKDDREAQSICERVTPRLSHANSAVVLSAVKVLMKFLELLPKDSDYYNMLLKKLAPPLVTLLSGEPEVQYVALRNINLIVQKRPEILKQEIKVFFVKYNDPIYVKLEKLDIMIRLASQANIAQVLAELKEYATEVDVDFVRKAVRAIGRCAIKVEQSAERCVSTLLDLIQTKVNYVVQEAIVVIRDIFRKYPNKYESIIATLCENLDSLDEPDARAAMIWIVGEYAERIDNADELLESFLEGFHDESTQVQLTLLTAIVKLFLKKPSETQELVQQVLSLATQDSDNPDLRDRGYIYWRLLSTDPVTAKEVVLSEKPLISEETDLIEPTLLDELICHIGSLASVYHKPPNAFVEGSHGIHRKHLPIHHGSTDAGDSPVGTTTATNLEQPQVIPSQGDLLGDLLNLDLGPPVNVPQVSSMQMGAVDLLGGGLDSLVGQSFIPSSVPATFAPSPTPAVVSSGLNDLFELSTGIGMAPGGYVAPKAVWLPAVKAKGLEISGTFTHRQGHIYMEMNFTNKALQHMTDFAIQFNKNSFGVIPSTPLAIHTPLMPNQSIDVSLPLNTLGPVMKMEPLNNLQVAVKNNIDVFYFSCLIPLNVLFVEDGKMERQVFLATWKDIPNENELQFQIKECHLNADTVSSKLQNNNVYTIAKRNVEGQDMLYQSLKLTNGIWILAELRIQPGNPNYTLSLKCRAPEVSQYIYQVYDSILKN
Sequence of Integrin beta-1 (Homo sapiens) + Integrin alpha-4 (Homo sapiens) (P05556 whole entry, looked up): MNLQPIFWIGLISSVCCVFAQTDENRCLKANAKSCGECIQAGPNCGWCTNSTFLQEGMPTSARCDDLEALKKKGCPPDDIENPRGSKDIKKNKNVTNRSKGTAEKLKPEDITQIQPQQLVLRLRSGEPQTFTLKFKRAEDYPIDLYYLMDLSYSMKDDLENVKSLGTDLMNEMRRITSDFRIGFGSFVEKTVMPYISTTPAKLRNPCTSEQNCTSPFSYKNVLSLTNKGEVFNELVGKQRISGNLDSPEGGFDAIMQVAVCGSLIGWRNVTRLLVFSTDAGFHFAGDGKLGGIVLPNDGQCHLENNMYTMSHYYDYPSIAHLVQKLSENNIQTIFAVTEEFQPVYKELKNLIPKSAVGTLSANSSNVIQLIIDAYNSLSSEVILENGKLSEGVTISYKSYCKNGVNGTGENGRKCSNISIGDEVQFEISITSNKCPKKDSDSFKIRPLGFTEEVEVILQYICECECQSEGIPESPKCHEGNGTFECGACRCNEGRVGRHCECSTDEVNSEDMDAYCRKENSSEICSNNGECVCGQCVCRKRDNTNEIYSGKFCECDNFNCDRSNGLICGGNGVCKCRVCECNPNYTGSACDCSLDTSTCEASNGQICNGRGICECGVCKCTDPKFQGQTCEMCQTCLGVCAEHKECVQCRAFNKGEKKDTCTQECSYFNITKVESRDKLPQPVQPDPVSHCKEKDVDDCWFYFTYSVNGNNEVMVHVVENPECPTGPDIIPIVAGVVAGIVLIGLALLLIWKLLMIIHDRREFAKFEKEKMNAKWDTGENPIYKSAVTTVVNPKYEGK
Sequence of Integrin beta-1 (Homo sapiens) + Integrin alpha-4 (Homo sapiens) (P13612 whole entry, looked up): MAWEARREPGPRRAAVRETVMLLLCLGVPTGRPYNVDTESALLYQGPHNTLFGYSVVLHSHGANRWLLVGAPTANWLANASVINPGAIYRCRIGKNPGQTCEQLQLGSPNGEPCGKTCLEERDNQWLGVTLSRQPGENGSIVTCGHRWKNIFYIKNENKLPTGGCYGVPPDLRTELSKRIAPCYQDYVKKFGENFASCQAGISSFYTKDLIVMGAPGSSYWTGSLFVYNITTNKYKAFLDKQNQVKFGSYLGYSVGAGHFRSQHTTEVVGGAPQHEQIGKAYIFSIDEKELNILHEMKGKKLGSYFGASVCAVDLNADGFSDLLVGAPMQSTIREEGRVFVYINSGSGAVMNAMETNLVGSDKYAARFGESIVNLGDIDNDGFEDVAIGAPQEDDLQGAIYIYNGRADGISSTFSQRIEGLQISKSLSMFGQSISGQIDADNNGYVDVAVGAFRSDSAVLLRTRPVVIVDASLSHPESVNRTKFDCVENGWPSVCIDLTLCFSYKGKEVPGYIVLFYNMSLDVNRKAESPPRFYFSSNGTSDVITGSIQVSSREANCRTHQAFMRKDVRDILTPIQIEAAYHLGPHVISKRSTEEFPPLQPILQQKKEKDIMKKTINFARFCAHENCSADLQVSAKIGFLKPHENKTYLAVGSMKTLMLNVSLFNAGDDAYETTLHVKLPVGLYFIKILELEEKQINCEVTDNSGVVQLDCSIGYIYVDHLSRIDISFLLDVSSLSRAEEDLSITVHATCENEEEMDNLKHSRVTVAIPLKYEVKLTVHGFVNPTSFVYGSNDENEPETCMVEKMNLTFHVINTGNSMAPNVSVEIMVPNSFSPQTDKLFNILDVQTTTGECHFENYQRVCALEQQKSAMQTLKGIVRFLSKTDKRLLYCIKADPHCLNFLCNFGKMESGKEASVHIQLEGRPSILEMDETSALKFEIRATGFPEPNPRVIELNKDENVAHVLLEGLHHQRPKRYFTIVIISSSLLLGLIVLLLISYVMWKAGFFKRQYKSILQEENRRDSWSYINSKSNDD
Sequence of Beta-2 adrenergic receptor (Homo sapiens) (P07550 whole entry, looked up): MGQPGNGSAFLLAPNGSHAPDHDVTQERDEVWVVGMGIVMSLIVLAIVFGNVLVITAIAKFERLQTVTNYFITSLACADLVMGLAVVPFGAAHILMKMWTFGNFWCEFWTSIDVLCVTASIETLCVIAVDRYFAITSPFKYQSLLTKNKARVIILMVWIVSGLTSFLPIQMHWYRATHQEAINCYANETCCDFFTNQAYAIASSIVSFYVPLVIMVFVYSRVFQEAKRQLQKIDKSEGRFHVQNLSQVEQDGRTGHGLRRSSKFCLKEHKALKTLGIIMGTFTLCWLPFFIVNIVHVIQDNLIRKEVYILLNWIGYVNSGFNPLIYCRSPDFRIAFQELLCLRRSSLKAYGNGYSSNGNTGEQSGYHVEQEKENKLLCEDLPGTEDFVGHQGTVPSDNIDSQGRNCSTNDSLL
Sequence of Beta-adrenergic receptor kinase 1 (Homo sapiens) (P25098 whole entry, looked up): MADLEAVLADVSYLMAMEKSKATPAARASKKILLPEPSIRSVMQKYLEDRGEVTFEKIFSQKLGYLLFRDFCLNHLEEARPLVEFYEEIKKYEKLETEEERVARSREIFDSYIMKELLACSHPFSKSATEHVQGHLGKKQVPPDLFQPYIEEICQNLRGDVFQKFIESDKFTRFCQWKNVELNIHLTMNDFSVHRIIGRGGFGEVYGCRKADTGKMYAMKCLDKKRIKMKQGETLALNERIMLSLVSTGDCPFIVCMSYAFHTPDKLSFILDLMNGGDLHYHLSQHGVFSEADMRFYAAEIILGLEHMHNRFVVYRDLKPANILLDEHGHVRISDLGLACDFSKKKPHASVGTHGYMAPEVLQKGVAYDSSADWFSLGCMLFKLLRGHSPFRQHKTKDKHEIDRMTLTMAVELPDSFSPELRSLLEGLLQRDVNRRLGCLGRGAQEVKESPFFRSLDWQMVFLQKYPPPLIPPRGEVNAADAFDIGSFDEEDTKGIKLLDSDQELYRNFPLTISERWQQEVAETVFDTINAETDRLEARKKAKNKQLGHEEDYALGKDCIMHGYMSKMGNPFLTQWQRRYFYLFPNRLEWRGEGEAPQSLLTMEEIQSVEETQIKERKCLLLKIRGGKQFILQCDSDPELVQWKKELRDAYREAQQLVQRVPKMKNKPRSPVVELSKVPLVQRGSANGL

In general, inhibition refers to the drop in the measured response relative to a control, in per cent. On to `CC1(C)C(=O)OC(c2cccs2)C2(CCCCC2)C1=O` (stereo not drawn), for which the percent of DMSO control GFP in assay [1] is 99.2% (inactive). Moreover, the GFP response vs DMSO is 108% (inactive) in [2] and 105% (inactive) in assay [4]. For the same molecule, the percent response of DMSO control in assay [3] is 96.6% (inactive). In addition, the GFP response, % of DMSO in assay [5] is 97.5% (inactive). For the same molecule, the double positive events in assay [6] is 61.1%. Besides, the vesicle binding response in assay [6] was 228% (inactive). The inhibition in assay [7] was -18.1% (inactive); in [11], 44.8% (inactive); in assay [15], 2% (inactive). In [8], the superoxide response (% of plate) is 109% (inactive). Moreover, the aptamer binding inhibition in [9] was 0% (inactive). Further, the response in assay [10] was 3.42% (inactive); in assay [12], -2.62% (inactive). In addition, the binding (% of control) in assay [13] is 97.4% (inactive). In assay [14], the efflux inhibition (fraction of control) was -0.01 (inactive). For the same molecule, the differentiation response in assay [16] is 53% (active).
As for `CC(C)c1ccc(NC(=O)CNS(=O)(=O)c2ccc(F)cc2)cc1`, the percent of DMSO control GFP in assay [1] was 99.3% (inactive). Moreover, the GFP response vs DMSO in assay [2] was 107% (inactive); in assay [4], 120% (inactive). For the same molecule, the percent response of DMSO control in [3] is 101% (inactive). Also, the GFP response, % of DMSO in assay [5] is 102% (inactive). In [6], the double positive events was found to be 57.6%. For the same molecule, the vesicle binding response in assay [6] is 260% (inactive). Moreover, the inhibition in assay [7] is -3.16% (inactive); in [11], -6.24% (inactive); in assay [15] it was 1% (inactive). In addition, the superoxide response (% of plate) in [8] is 114% (inactive). Also, the aptamer binding inhibition in assay [9] was -1% (inactive). Also, the response in assay [10] is -11.4% (inactive); in [12], -3.77% (inactive). The binding (% of control) in assay [13] was 100% (inactive). For the same molecule, the efflux inhibition (fraction of control) in assay [14] was -0.1 (inactive). Moreover, in assay [16], the differentiation response is -13.6% (inactive).
For `CC(OC(=O)c1cc(=O)[nH]c2ccccc12)C(=O)c1ccccc1` (stereo not drawn), the percent of DMSO control GFP in assay [1] is 99.6% (inactive). Moreover, the GFP response vs DMSO is 101% (inactive) in assay [2] and 107% (inactive) in assay [4]. Further, the percent response of DMSO control in [3] is 106% (inactive). Also, in [5], the GFP response, % of DMSO was 105% (inactive). The molecule also had a double positive events in assay [6] of 58.9%. The vesicle binding response in [6] was 174% (inactive). Further, the inhibition in assay [7] is -15.8% (inactive); in assay [11] it was -9.56% (inactive); in assay [15], 41% (inactive). In addition, the superoxide response (% of plate) in assay [8] was 96.4% (inactive). Moreover, the aptamer binding inhibition in assay [9] is -2% (inactive). Further, the response in assay [10] was 1.78% (inactive); in assay [12], 0.61% (inactive). Moreover, in assay [13], the binding (% of control) is 106% (inactive). Besides, the efflux inhibition (fraction of control) in assay [14] was -0.61 (inactive). In addition, the differentiation response in assay [16] was -4.57% (inactive).
Take `CCc1cc(-c2[nH]ncc2-c2ccc3c(c2)OCO3)c(O)cc1O`: the percent of DMSO control GFP in assay [1] is 99.8% (inactive). Further, the values for the GFP response vs DMSO in assay [2] and in [4] were 102% (inactive) and 95.1% (inactive), respectively. Moreover, the percent response of DMSO control in [3] was 105% (inactive). Also, in assay [5], the GFP response, % of DMSO is 99.5% (inactive). In assay [6], this molecule returned a double positive events of 58.3%. Moreover, in assay [6], the vesicle binding response was 13.8% (inactive). Also, the inhibition was 9.71% (inactive) in [7], -19.7% (inactive) in assay [11] and 4% (inactive) in assay [15]. For the same molecule, the superoxide response (% of plate) in [8] is 92.1% (inactive). In addition, in assay [9], the aptamer binding inhibition is 3% (inactive). The values for the response in [10] and in [12] were 4.41% (inactive) and 0.5% (inactive), respectively. Besides, the binding (% of control) in [13] was 107% (inactive). In [14], the efflux inhibition (fraction of control) is -0.34 (inactive). Also, in [16], the differentiation response was -3.4% (inactive).
